Source: PubChem (National Center for Advancing Translational Sciences (NCATS))
Rab9 prom act: Rab9 promoter activation; Potency, µM (series often up to 9.22 µM), hits mostly activators; 320,000 tested, 2.8% active; Huh7 Rab9 promoter-luciferase reporter, luminescence, 24 h; also: nearly all actives have a fitted effect of over 60% in size
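Measured in stably transfected Huh7 cells bearing a Rab9 promoter–luciferase construct: 24 h compound treatment at 37 °C, followed by luminescence detection.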
NPC1 prom act: activators of NPC1 promoter. 320,000 tested, 2.4% active. AID 485313. Huh7 NPC1 promoter luciferase reporter, 24 h. Potency, µM (series often up to 9.22 µM), most hits filed as activators; also: nearly all actives have a fitted effect of over 60% in size
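Luciferase expression driven by the NPC1 promoter was measured in stably transfected Huh7 cells after a 24 h compound incubation, using a luciferase reagent and a luminescence read.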
ELG1 genotox: genotoxicity induction in ELG1-luciferase HEK293T cells; HEK293T ELG1-luciferase reporter, luminescence, 16 h; Potency, µM (top dose mostly 46 µM), most hits filed as activators; 330,000 tested, 1.3% active; AID 504466; also: nearly all actives have a fitted effect of over 60% in size
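Cells (2,000/well) expressing the ELG1-luciferase fusion are dosed by pin tool and kept 16 hr at 37 °C, 5% CO2. Signal comes from ONE-Glo luciferase reagent after 30 min at room temperature.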
Luc counter: blocks Kinase-Glo luciferase, a counter-screen artifact; AID 1379; Kinase-Glo luciferase, ATP luminescence, 8 min; Potency, µM (titrated, usually from 38.3 µM), most hits filed as inhibitors; 200,000 tested, 0.28% active; also: nearly all actives have a fitted effect of over 60% in size
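Kinase-Glo luciferase light output from ATP and luciferin was measured with 10 uM ATP, within the enzyme's linear range. Buffer: 50 mM imidazole pH 7.2, 50 mM KCl, 7 mM MgCl2, 0.01% Tween 20, 0.05% BSA; luminescence read after 8 min at ambient temperature.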
FLuc modulator: counter-screen for miR-21 project: firefly luciferase inhibitors or activators | P08659 | purified FLuc, Km substrates, luminescence inhibition | Potency, µM (doses to about 57.5 µM), hits mostly inhibitors | 360,000 tested, 6.9% active; also: nearly all actives have a fitted effect of over 55% in size
Target sequence (P08659 whole entry, looked up): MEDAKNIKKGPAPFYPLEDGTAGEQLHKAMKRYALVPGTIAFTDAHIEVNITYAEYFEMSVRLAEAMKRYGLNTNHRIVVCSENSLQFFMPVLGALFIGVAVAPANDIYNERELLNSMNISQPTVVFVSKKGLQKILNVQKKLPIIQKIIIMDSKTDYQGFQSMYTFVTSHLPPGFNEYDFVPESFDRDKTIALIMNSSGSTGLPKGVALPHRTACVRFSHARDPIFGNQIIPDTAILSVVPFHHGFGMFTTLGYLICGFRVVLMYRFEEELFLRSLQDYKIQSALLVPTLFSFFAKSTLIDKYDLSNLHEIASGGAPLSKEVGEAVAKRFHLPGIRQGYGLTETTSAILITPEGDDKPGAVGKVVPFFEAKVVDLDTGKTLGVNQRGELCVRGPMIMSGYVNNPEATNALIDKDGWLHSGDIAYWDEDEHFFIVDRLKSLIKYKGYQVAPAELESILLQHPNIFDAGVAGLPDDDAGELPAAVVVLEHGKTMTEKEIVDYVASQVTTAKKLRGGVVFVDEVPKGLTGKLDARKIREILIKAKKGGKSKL
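Biochemical qHTS of compounds, final roughly 60 µM downward over six points, against 10 nM purified firefly luciferase using Km concentrations of substrates (10 uM D-luciferin, 10 uM ATP) in Tris acetate pH 7.5 buffer; luminescence output.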
SMN2 splice enh: increases expression of the SMN2 splice variant | HEK293 SMN2-luciferase splicing reporter, luminescence, 30-36 h | Potency, µM (titrated, usually from 46.1 µM), usual class: activators | 210,000 tested, 2.8% active; also: nearly all actives have a fitted effect of over 55% in size
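HEK293 cells carry an SMN2 minigene-luciferase reporter in which exon 7 inclusion puts luciferase in frame. Cells were seeded at 2000 cells/well, attached for 10-12 hours, then exposed to compounds for 30-36 hours at 37C before ONE-Glo luminescence.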
Numbers stand for hits; [ ] = remark or other dose. This is a sample that favours compounds with a hit; in the whole collection about 7.5% have one here. Calls follow the shape of the dose curve; as a rule, active = well fitted curve in the direction sought with a large enough effect; inconclusive = small, poorly fitted or top-dose-only effect, or another doubt; inactive = no such curve, though single readings can be large; an effect the other way counts as inactive or inconclusive.

`Cc1ccc(C)c(NC(=O)CN2C(=O)C3(SCC(=O)N3c3ccc(C)c(C)c3)c3ccccc32)c1` (stereo not given) gave FLuc modulator inactive.
`CCN=c1scc(-c2ccco2)n1/N=C/c1ccc(O)cc1` gave Rab9 prom act inconclusive, NPC1 prom act inconclusive, ELG1 genotox 11.6µM, Luc counter inactive, FLuc modulator 6.75µM and SMN2 splice enh inconclusive.
For O=C(/C=C/c1ccc2ccccc2n1)N1CCN(S(=O)(=O)c2ccccc2F)CC1 the results were Rab9 prom act inactive, NPC1 prom act inactive, ELG1 genotox inactive and FLuc modulator inactive.
Screening O=C(N[C@@H]1c2ccccc2CC[C@@H]1OCc1ccccc1)c1ccc(C(F)(F)F)cc1 returned ELG1 genotox inactive.
Cc1nc(-c2cccc(NC(=O)COc3ccc(Cl)cc3)c2)cs1 was read as Rab9 prom act inactive, NPC1 prom act inactive, ELG1 genotox inactive and FLuc modulator 13µM.
For CC(C)NC(=O)c1nc2ccccc2s1 the results were Rab9 prom act inactive, NPC1 prom act inactive, ELG1 genotox inconclusive, Luc counter inactive and FLuc modulator inconclusive.
For COc1ccc(C2CC(=O)Oc3cc(C)c(Cl)c(C)c32)cc1 (stereo not given) the results were ELG1 genotox inactive and Luc counter inactive.
For O=C(Nc1ccccc1C(=O)N/N=C/c1ccc(F)cc1)c1ccccc1Br the results were Rab9 prom act inactive, NPC1 prom act inactive, ELG1 genotox inactive, Luc counter inactive, FLuc modulator 6µM and SMN2 splice enh inactive.
`COc1ccc(C2=C/C(=C\c3cccc(OC(C)=O)c3)C(=O)O2)cc1` gave Rab9 prom act inactive, NPC1 prom act inactive, ELG1 genotox inactive, Luc counter inactive, FLuc modulator 24µM and SMN2 splice enh inconclusive.
`CNc1ncnc2ccc(-c3c(C)noc3C)cc12` gave Rab9 prom act inactive, NPC1 prom act inactive and FLuc modulator inactive.
COc1ccc(-c2nc3ccccc3o2)cc1NC(=O)c1cccnc1 was read as FLuc modulator 10.7µM and SMN2 splice enh inactive.
For Cn1c(-c2ccccc2)cnc1SCC(=O)N1CCCCC1 the results were Rab9 prom act 0.316µM, NPC1 prom act 0.398µM, ELG1 genotox inconclusive, Luc counter inactive, FLuc modulator 1.2µM and SMN2 splice enh 1.41µM.
Screening Cc1c(C(=O)OCC(=O)N2CCC(C)CC2)oc2ccccc12 returned Rab9 prom act inactive, NPC1 prom act inactive, ELG1 genotox inconclusive and FLuc modulator inconclusive.
`Nc1cccc2c(=O)c3ccccc3[nH]c12` gave Rab9 prom act inactive, NPC1 prom act inactive, ELG1 genotox inactive and FLuc modulator inactive.
`COc1ccc(/C=C/c2nnc(NC(=O)CSc3ccc(C)cc3)s2)cc1` gave Rab9 prom act inactive, NPC1 prom act inconclusive, ELG1 genotox inactive and FLuc modulator inconclusive.
For Oc1cc(CN2COc3ccccc32)c(O)cc1CNC1CCCCC1 the results were Luc counter inactive[7.66 µM] and SMN2 splice enh inactive[9.22 µM].
Cc1cc(C)nc(NC(=O)/C=C/c2ccc(Cl)cc2Cl)c1 was read as Rab9 prom act 3.5µM, NPC1 prom act inconclusive, ELG1 genotox inconclusive, Luc counter inactive, FLuc modulator 7.6µM and SMN2 splice enh inactive.
For O=C(Nc1nnc(C2CC2)s1)C1COc2ccccc2O1 (stereo not given) the results were Rab9 prom act 0.89µM, NPC1 prom act 2.8µM, ELG1 genotox 4.1µM, Luc counter inactive, FLuc modulator 11µM and SMN2 splice enh 5.6µM.
`COc1cc(CNc2ccc(N3CCCCC3)cc2)ccc1OCC(=O)NC(C)(C)C` gave Rab9 prom act inactive, NPC1 prom act inactive, ELG1 genotox inactive and FLuc modulator 5.36µM.
Screening O=C(O)c1cc(C2CC2)nc2ccccc12 returned Rab9 prom act inactive, NPC1 prom act inactive, ELG1 genotox inactive, Luc counter inactive, FLuc modulator inactive and SMN2 splice enh inactive.
For OC(CNCCc1ccc(C(F)(F)F)cc1)COC(c1ccccc1)c1ccccc1 (stereo not given) the results were Rab9 prom act inactive, NPC1 prom act inactive, ELG1 genotox inactive and FLuc modulator inactive.
`O=C(CCC(=O)c1ccc[nH]1)c1ccc(Cl)cc1` gave Rab9 prom act 1.6µM, NPC1 prom act 3.2µM, ELG1 genotox 8.2µM, Luc counter inactive, FLuc modulator 12µM and SMN2 splice enh inconclusive.
Screening CN(C)c1ccc(/C=C/C(=O)c2ccccc2O)cc1 returned Rab9 prom act inconclusive, NPC1 prom act 3.5µM, ELG1 genotox inconclusive, Luc counter inactive and FLuc modulator 0.6µM.
`CC(=O)c1ccc(NC(=O)c2cc(Cl)sc2Cl)cc1` gave Rab9 prom act 2.2µM, NPC1 prom act 2.8µM, ELG1 genotox inconclusive, Luc counter inactive, FLuc modulator 15µM and SMN2 splice enh 13µM.
Screening Cc1ccc(-c2nnc(Nc3ccc4c(c3)OCO4)c3ccccc23)cc1S(N)(=O)=O returned Rab9 prom act inactive, NPC1 prom act inactive, ELG1 genotox inactive, Luc counter inactive, FLuc modulator 24µM and SMN2 splice enh inactive.
`Cc1cc(C(=O)CSc2nnc(-c3cccnc3)n2-c2ccccc2F)c(C)n1CC1CCCO1` (stereo not given) gave Rab9 prom act inactive, NPC1 prom act inactive, ELG1 genotox inactive, Luc counter inactive, FLuc modulator inconclusive and SMN2 splice enh inactive.
For CC(=Nc1ccc(C)c(C)c1)C1=C(O)CSC1=O the results were Rab9 prom act inconclusive, NPC1 prom act inactive, ELG1 genotox 18.4µM, Luc counter inactive, FLuc modulator 10.7µM and SMN2 splice enh inconclusive.
Cc1nc(N2CCCC2)c2c(C(=O)N3CCN(c4cc(Cl)ccc4C)CC3)c(C)oc2n1 was read as FLuc modulator inactive.
`Cc1ccc(S(=O)(=O)N2CCN(CC(=O)NC(=O)NCc3ccccc3)CC2)cc1C` gave Rab9 prom act inactive, NPC1 prom act inactive, ELG1 genotox inactive, Luc counter inactive, FLuc modulator inactive and SMN2 splice enh inactive.
For N/C(=N\OC(=O)c1cccc(Br)c1)c1ccncc1 the results were Rab9 prom act inactive, NPC1 prom act inactive, ELG1 genotox inconclusive, Luc counter inactive, FLuc modulator 12µM and SMN2 splice enh inactive.
`O=C1Nc2ccccc2N(O)N1c1cc(-c2cccc(Cl)c2)no1` gave Rab9 prom act inactive, NPC1 prom act inactive, ELG1 genotox inactive, Luc counter inactive and FLuc modulator 21µM.
`COc1cccc(Nc2nc3ccccc3nc2NS(=O)(=O)c2ccc(NC(C)=O)cc2)c1` gave Rab9 prom act inactive, NPC1 prom act inactive, ELG1 genotox inactive and FLuc modulator 24µM.
Cc1cc(-c2ccc(Cl)cc2)n2nc(C)cc2n1 was read as Rab9 prom act inactive, NPC1 prom act inactive, ELG1 genotox inactive and FLuc modulator inactive.
